Most compounds without a hit are left out; they make up all but 5.6% or so of the library.
H9c2 protect: cardioprotection against H2O2-induced cell death, primary screen, uHTS, H9c2 cells, ATPLite luminescence; H9c2 cardiomyocytes, H2O2 injury protection, 2 h; protection from H2O2 cell death, % at 20 µM; 360,000 tested, 0.63% active;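 active means compounds giving at least 50% protection of heart cells from peroxide-induced death in the single-dose screen, raw or plate-pattern-corrected value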
PfG6PD inh: PfG6PD enzyme inhibitors, primary screen, biochemical, fluorescence intensity, uHTS; inhibition, % at 20 µM; 350,000 tested, 0.78% active; AID 504690, 2011; PfGluPho enzyme, NADPH resazurin-diaphorase fluorescence;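 active means inhibition reaching at least a set limit at 20 µM in the primary screen, cut at about 59% in these data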
M18AAP inhibitor: PfM18AAP inhibitors, malaria aminopeptidase, primary screen, biochemical, QFRET, recombinant enzyme; M18 aspartyl aminopeptidase (Plasmodium falciparum 3D7); H-Glu-NHMec fluorogenic cleavage; inhibition, % at 7.35 µM; 290,000 tested, 1.2% active; AID 1822, 2009;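 active means inhibition above the campaign mean inhibition over all tested compounds plus 3 SD, cut at about 28% in these data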
PHOSPHO1 inh: PubChem AID 1565 | Phosphoethanolamine/phosphocholine phosphatase (Homo sapiens), Q8TCT1 | inhibition, % at 13.3 µM | 290,000 tested, 1.1% active | recombinant PHOSPHO1, absorbance phosphatase assay; in the data active means inhibition above about 60%
Target sequence (Q8TCT1 whole entry, looked up): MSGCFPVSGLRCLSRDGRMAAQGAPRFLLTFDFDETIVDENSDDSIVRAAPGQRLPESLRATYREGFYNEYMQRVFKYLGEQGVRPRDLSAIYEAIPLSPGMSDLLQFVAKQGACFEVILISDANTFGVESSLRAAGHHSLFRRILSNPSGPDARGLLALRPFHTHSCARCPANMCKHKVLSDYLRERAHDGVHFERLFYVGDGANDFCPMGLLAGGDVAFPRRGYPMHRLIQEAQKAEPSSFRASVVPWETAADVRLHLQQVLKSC
ALR inh: inhibitors of human ALR sulfhydryl oxidase, primary screen, biochemical, H2O2 detection, HRP-luminol luminescence, single point | purified ALR, DTT oxidation | inhibition, % (concentration not given with the values) | 290,000 tested, 3.8% active | FAD-linked sulfhydryl oxidase ALR (Homo sapiens), P55789;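 active means mean replicate inhibition above about 79%, with every replicate also reaching it, limit read from the data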
Target sequence (P55789 whole entry, looked up): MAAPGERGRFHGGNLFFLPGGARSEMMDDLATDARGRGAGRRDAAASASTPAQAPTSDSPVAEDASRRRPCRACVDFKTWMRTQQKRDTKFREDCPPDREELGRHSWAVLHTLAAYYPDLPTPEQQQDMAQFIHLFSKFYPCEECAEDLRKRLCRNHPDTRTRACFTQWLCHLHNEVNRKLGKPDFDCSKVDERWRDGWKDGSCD
Numbers stand for hits; - = inactive; . = no result shown.

SMILES | H9c2 protect | PfG6PD inh | M18AAP inhibitor | PHOSPHO1 inh | ALR inh
CCCCC(=O)Nc1cnc(NC(=O)c2cccs2)cc1C | - | - | - | - | .
c1cn(C23CC4CC(CC(C4)C2)C3)cn1 | - | - | - | - | .
Cc1ccc(OCC(=O)N/N=C\c2cccn2C)c([N+](=O)[O-])c1 | - | - | - | - | -
CN(CC(=O)Nc1ccccc1Br)C(=O)c1cccn1C | - | - | . | . | -
Cc1ccc(/C=C2/SC(=S)N(C3CCCCC3)C2=O)o1 | - | - | - | - | -
OCCNc1nc(-c2ccccc2)c2cc(Cl)ccc2n1 | - | - | - | - | -
COCC(C)OC(=O)/C(C#N)=C\c1coc2ccc(C)cc2c1=O (configuration not stated) | - | - | - | - | 96
O=C(CSc1nnnn1-c1ccc(F)cc1F)Nc1ccccc1F | - | - | - | - | -
CC(C)(C)[C@H]1COC(=O)CCC/C=C/C[C@H](CC(=O)NCCO)C(=O)N1 | - | - | . | . | -
Cc1ccc(NC(=O)Cc2n[nH]c(=S)n2C)cc1 | - | - | - | - | .
COc1cc(-c2nc3ccccc3nc2-c2ccc(O)c(OC)c2)ccc1O | - | - | - | - | 99
Nc1ccccc1OCP(=O)(c1ccccc1)c1ccccc1 | - | - | - | - | 96
CCCCCC(=O)Nc1nc(C)c(-c2csc(Nc3ccccc3OC)n2)s1 | - | - | - | 74.3 | -
Fc1ccc(CN2C3=NCCN3c3ccccc32)cc1 | - | - | - | - | 95
CCOc1ccc(Cl)cc1-c1cc(C(=O)NC2CCCCC2)[nH]n1 | - | . | . | . | .
CCN(CC)C(=O)CSc1nnc(-c2cc3ccccc3cc2O)n1CC | - | - | - | 62 | 85
O=C(CC(C(=O)N1CCc2ccccc21)n1ccnc1)NCc1cccnc1 (configuration not stated) | - | - | - | - | .
Cc1oc(-c2ccc(Cl)cc2)nc1CS(=O)CC(=O)NC(C)c1ccccc1 (configuration not stated) | - | - | - | - | 98
O=c1[nH]c2cc3c(cc2cc1CN(Cc1nnnn1CC1CCCO1)C1CCCCC1)OCO3 (configuration not stated) | 57 | - | - | - | -
CCCn1c2ccccc2c2cnn(CC(=O)N3CCN(C4CCCCC4)CC3)c(=O)c21 | - | - | - | - | -
COc1cc(/C=N/NC(=O)NC23CC4CC(CC(C4)C2)C3)ccc1O | - | - | - | - | 95
COc1ccc(-c2noc(CSc3nc(-c4ccccc4)cc(=O)[nH]3)n2)cc1 | - | - | - | 102.0 | -
O=C(c1cccc(S(=O)(=O)Nc2ccc(F)cc2)c1)N1CCC1 | - | - | . | . | -
Cn1ccnc1SCC(=O)Nc1ccc2c(c1)OCO2 | - | - | - | - | 90
CCn1c(C(C)NC(=O)c2ccc(Cl)cc2)n[nH]c1=S (configuration not stated) | - | - | - | - | -
SMILES | H9c2 protect | PfG6PD inh | M18AAP inhibitor | PHOSPHO1 inh | ALR inh
COc1cc(/C=C/C(=O)OCC(=O)N2CCN(S(=O)(=O)c3ccc(C)cc3C)CC2)cc(Cl)c1OC | - | - | . | . | .
CCCCn1nc(NC(=O)c2cccs2)c2cc3cc(OC)ccc3nc21 | 62 | - | - | - | -
N#CC1=C(S)N=C(N)C(c2nc(-c3ccccc3)cs2)C12CCCCC2 (configuration not stated) | - | - | - | 63.7 | -
COc1ccc(-c2cnc(C(N)=O)c(=O)[nH]2)cc1 | - | - | . | . | .
COc1ccccc1N1CCN(C(=O)CSc2ncccc2-c2nc3ccccc3[nH]2)CC1 | - | - | - | 98 | .
Nc1ccc(Nc2ccc([N+](=O)[O-])cc2[N+](=O)[O-])cc1 | - | - | - | - | 98
Nc1c(O)ccc2c1C(=O)c1ccccc1C2=O | . | - | - | - | 99
CN1CCc2nc(SCC(=O)Nc3ccc(Cl)cc3)c(C#N)cc2C1 | - | - | - | . | 99
Cn1cnnc1SCC(=O)N1CCN(C(=O)c2ccco2)CC1 | - | - | - | - | -
O=C(/C=C/c1ccc(OC2CSC2)cc1)c1ccccc1 | - | - | - | - | 83
O=C1CN(c2ccccc2F)C(=O)CN1c1ccccc1F | - | - | - | - | .
O=c1c2cnn(-c3ccccc3)c2nc(-c2ccco2)n1-c1ccccc1 | - | - | - | - | -
CCn1c(-c2cc(Br)ccc2O)n[nH]c1=S | - | - | - | . | 98
COC(=O)c1ccc(C(=O)Nc2ccc(N)cc2N)cc1 | - | - | - | - | 92
Cc1c(C#N)c(NC(=O)CCl)n(Cc2ccccc2)c1C | - | - | - | - | 96
[O-][n+]1cccc2c(Br)cc(Br)c(O)c21 | - | - | - | - | -
O=C(NC(=O)c1ccccc1)Nc1ccccn1 | - | . | - | 68 | -
Cn1nc(C(C)(C)C)cc1NC(=O)C1(C)CCN1C(=O)CC(c1ccccc1)c1ccccc1 (configuration not stated) | - | . | . | . | .
Cc1ncc(CO)c(/C=N/NC(=O)c2ccc(Br)cc2)c1O | . | . | - | - | -
CCN1/C(=C\C=C(C(C)=O)C(C)=O)Sc2ccccc21 | - | - | - | - | 99
COc1ccc(/C=C/C2=Nc3ccccc3NC(C)(C)C2)cc1OC | - | - | - | - | -
O=C(NCCCN1CCOCC1)C(=O)NCC1OCCCN1S(=O)(=O)c1cc(F)ccc1F (configuration not stated) | - | - | - | 75 | -
O=C(Nc1nnc(-c2ccc3c(c2)CCCC3)o1)c1ccccc1 | 52 | - | - | - | .
COc1ccc(NC(=O)CSc2nnc(-c3ccccc3C)n2N)cc1 | - | - | - | - | 99
Cc1ccc(-n2c(Cc3noc4ccccc34)n[nH]c2=S)cc1 | - | - | - | - | -
SMILES | H9c2 protect | PfG6PD inh | M18AAP inhibitor | PHOSPHO1 inh | ALR inh
CC(=O)C(Cc1ccccc1)NC(=O)COC(=O)c1cc(S(=O)(=O)N2CCOCC2)ccc1F (configuration not stated) | - | - | . | . | .
Cc1ccccc1NS(=O)(=O)c1ccc(C(=O)NCC(c2ccco2)N2CCCCC2)cc1 (configuration not stated) | - | - | . | . | -
COc1ccccc1NC(=O)c1sc2nc(N3CCOCC3)c3c(c2c1N)CCCC3 | - | - | - | - | .
COc1cc2[nH]c(=O)c(C(=O)NCc3ccccc3Cl)c(O)c2cc1OC | - | - | - | - | -
CC(=O)Nc1ccc(N=Cc2ccc[nH]2)cc1 | - | - | - | - | 98.1
O=C(CCN1CCOCC1)c1ccc(Br)cc1 | - | - | - | - | 97.7
O=C(O)c1ccc(CSc2ncn[nH]2)cc1 | - | - | - | - | -
COc1cccc(/C=C/c2[nH]c(=O)[nH]c(=O)c2[N+](=O)[O-])c1O | - | - | - | - | 98
